Source: PubChem BioAssay (NCI)
The panel holds about 79,000 compounds, 15% with a hit somewhere; the sample as a whole holds those more often. Cut-off read from the data, not from the text of the source: active = growth inhibition above about 70%; inactive = the rest.

Key:
[1] = NCI Yeast Anticancer Drug Screen. Data for the rad50 strain (AID 155);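 note: 0% = growth of vehicle-only cultures of the same strain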; conditions: S. cerevisiae rad50 strain growth inhibition; at 50.0 µM; hits give high values
How it was run: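 DNA repair mutant yeast, compound exposure, growth read-out; inhibition is taken relative to vehicle.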

[2] = NCI Yeast Anticancer Drug Screen. Data for the mec2-1 strain (AID 157); conditions: S. cerevisiae mec2-1 strain, at 50.0 µM, hits give high values
How it was run: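 Test agents were screened against the mec2-1 yeast strain, with defined DNA repair or cell cycle alteration. Growth was scored as inhibition against vehicle-only controls.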

[3] = NCI Yeast Anticancer Drug Screen. Data for the sgs1 mgt1 strain (AID 161);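 note: 0% = growth of cultures given vehicle only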; conditions: S. cerevisiae sgs1 mgt1 strain, at 50.0 µM, hits give high values
How it was run: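 Genetically altered yeast, compound exposure, growth inhibition relative to vehicle.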

[4] = NCI Yeast Anticancer Drug Screen. Data for the cln2 rad14 strain (AID 165);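 note: 0% = growth equal to vehicle treated cultures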; conditions: S. cerevisiae cln2 rad14 strain, at 50.0 µM, hits give high values
How it was run: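 Growth of compound-exposed yeast (cln2 rad14 genotype) measured and expressed as inhibition relative to vehicle.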

[5] = NCI Yeast Anticancer Drug Screen. Data for the bub3 strain (AID 167); conditions: S. cerevisiae bub3 mutant strain, at 50.0 µM, hits give high values
How it was run: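 In this screen, a yeast mutant lacking normal mitotic checkpoint function is challenged with compound. Relative growth versus vehicle gives the inhibition value.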

[6] = NCI Yeast Anticancer Drug Screen. Data for the mlh1 rad18 strain (AID 175); conditions: S. cerevisiae mlh1 rad18 strain growth inhibition; at 50.0 µM; hits give high values
How it was run: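 In this whole-cell yeast screen, a strain with altered DNA damage repair is challenged with compound, and its growth is measured against matched vehicle-treated controls.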

Measured: growth inhibition

CCOC(=O)C(C)(C)Oc1ccc2c(-c3ccccc3)cc(=O)oc2c1
inactive: [1] -9.15% | [2] -8.4% | [3] 0.15% | [4] -13.1% | [5] -19.8% | [6] -25.6%

OCC(O)C(O)C(CN=Cc1ccccc1O)N=Cc1ccccc1O (stereo not drawn)
inactive: [1] 5.05% | [2] 1% | [3] 3% | [4] -26.1% | [5] 12.9% | [6] -2.45%

Cc1cccc(-n2cnc3c(N(CCO)CCO)ncnc32)c1
inactive: [1] 6.55% | [2] 2.6% | [3] -10.1% | [4] -4.5% | [5] 2.25% | [6] -4.3%

CC(=O)CC(=O)NCCN(C)C
inactive: [1] -23.6% | [2] -43% | [3] -11.2% | [4] 5.95% | [5] -9.3% | [6] -6.65%

COC1CCC(OC)(C(=O)NN)O1 (stereo not drawn)
inactive: [1] -22.9% | [2] -53.1% | [3] -9.45% | [4] 4.3% | [5] -57.2% | [6] -0.6%

COC(=O)/C=C/c1cc(=O)n2c(nc3ccccc32)s1
inactive: [1] -11.1% | [2] -20.1% | [3] -13.2% | [4] -35.2% | [5] -41.5% | [6] -12.2%

COC(=O)c1cc(C(=O)OC)c(C/C(=N/Nc2ccc([N+](=O)[O-])cc2[N+](=O)[O-])C(=O)Nc2cccc(C(F)(F)F)c2)nc1C/C(=N/Nc1ccc([N+](=O)[O-])cc1[N+](=O)[O-])C(=O)Nc1cccc(C(F)(F)F)c1
inactive: [1] 57% | [2] -5.95% | [3] 1.15% | [4] 25.4% | [5] 37.9% | [6] 59.8%

CCSc1[nH]c(NC(=NC(C)C)NC(=O)c2ccccc2)c(C(N)=O)c1C(N)=O
inactive: [1] 2.75% | [2] 1.35% | [3] 0.8% | [4] 9.3% | [5] -4.75% | [6] 18.6%

N#CC(C#N)=Cc1cccc(Oc2ccccc2)c1
inactive: [1] 57.1% | [2] -2.8% | [3] 9.6% | [4] 8.65% | [5] -8.65% | [6] -15.7%

Cc1ccc(C(C)C)c(OC(=O)NCCCCCCNC(=O)Oc2cc(C)ccc2C(C)C)c1
inactive: [1] -11% | [2] -4.2% | [3] 10.7% | [4] 11.1% | [5] -7.2% | [6] 9.05%

Cc1ccc2ccccc2c1CSc1nc(N)nc2c1ncn2CC(C)C
inactive: [1] 37% | [2] 23.6% | [3] 30.7% | [4] 25.6% | [5] 12.9% | [6] 46.5%

CC(C)=C1OC(=O)C1(C)C
inactive: [1] -5.75% | [2] 15.7% | [3] 1.5% | [4] 17.4% | [5] 5.5% | [6] -12.6%

COc1cc(C2CC(C)(OC)Oc3cc4c(cc32)OCO4)cc(OC)c1OC (stereo not drawn)
inactive: [1] 42.5% | [2] -2.6% | [3] 2.7% | [4] 19.8% | [5] 19.3% | [6] 20.2%

CC(CN(C)C)C(=O)C(=Cc1ccccc1)C(=O)C(C)CN(C)C (stereo not drawn)
inactive: [1] 40.1% | [2] 13.1% | [3] 16.9% | [4] 22.5% | [5] -2.5% | [6] 20%

CCOC(=O)Nc1ccc(F)cc1F
inactive: [1] -62.1% | [2] -10.6% | [3] -2.75% | [4] -10.5% | [5] 8.65% | [6] 14.4%

Cc1ccc(Nc2ncnc3sc(SCc4ccccc4)nc23)cc1
inactive: [1] -34.5% | [2] -20.4% | [3] -24.2% | [4] 3.75% | [5] -24.6% | [6] -28.1%

COc1ccc(/C(C#N)=C\c2ccc(N(C)C)cc2)cc1
inactive: [1] -4.8% | [2] -13.1% | [3] 3.1% | [4] -21.2% | [5] 10.2% | [6] -14.3%

CC1CCN(CCOC(=O)c2ccc(OC(C)C)cc2)C1 (stereo not drawn)
inactive: [1] 8.1% | [2] 12.6% | [3] 24.4% | [4] -10.5% | [5] 11.2% | [6] 12.1%

O=C(O)c1n[nH]c2ccccc12
inactive: [1] 8.5% | [2] -14.1% | [3] 3.75% | [4] 5.6% | [5] -5.7% | [6] -9.85%

CC1CCOC(c2ccccc2Cl)O1 (stereo not drawn)
inactive: [1] -25% | [2] 14.1% | [3] -4.55% | [4] -12.1% | [5] -9.3% | [6] 5%

O=[N+]([O-])Cc1ccc(Cl)cc1
inactive: [1] 4.6% | [2] 18.4% | [3] 13.1% | [4] -33% | [5] -19.7% | [6] 15.6%

CC(=O)Nc1c(C)ccc(C)c1C(=O)O
inactive: [1] 3.65% | [2] -0.7% | [3] 8.25% | [4] 1.15% | [5] 13.8% | [6] 11.8%

CC(O)C(=O)NN (stereo not drawn)
inactive: [1] 0.75% | [2] -17.7% | [3] -4.95% | [4] -13.6% | [5] -4.65% | [6] 9.4%
